From PubChem
MITF TRPM1 inh = inhibitors of MITF-dependent TRPM1 promoter reporter, primary screen, cell-based, SK-MEL-5, single point, luciferase. SK-MEL-5 TRPM1 promoter luciferase, 24 h. inhibition, % at 12.5 µM. hit rate 0.83% among 330,000. AID 488899, 2010;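 active means mean inhibition across replicates of 60% or more, whatever share of single replicates reaches that level; inconclusive means some that reach 60%, reason not given; inactive means mean inhibition across replicates below 60%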
MITF TRPM1 HTS = activators of MITF-driven TRPM1 promoter reporter, primary screen, cell-based, SK-MEL-5, luciferase, single point. AID 588334, 2011. hit rate 0.75% among 300,000. SK-MEL-5 TRPM1-promoter luciferase, 24 h; % of positive control, neutral wells = 0. activation, % at 12.5 µM;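 active means mean activation of at least 80% with every replicate also reaching 80%; inconclusive means mean reaches 80% but some replicate falls short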;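 further: 0% = neutral control wells and 100% = parthenolide positive control wells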
PfHsp90 yeast 2 = growth inhibition of PfHsp90-expressing yeast, primary screen, antimalarial PfHsp90 inhibitor project, S. cerevisiae, BacTiter-Glo luminescence, single point, set 2 | BacTiter-Glo ATP, 48 h; yeast lacking PDR1 and PDR3 efflux regulators | inhibition, % at 9.4 µM | hit rate 0.32% among 310,000;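 active means every replicate shows inhibition above about 80%, whatever the replicate mean, limit read from the data; inconclusive means mean inhibition reaches the set limit but some replicate falls short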;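 further: 0% = DMSO neutral controls and 100% = 20 µM radicicol positive controls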
Wnt act = Wnt/beta-catenin pathway activators, primary screen, cell-based, plate reader, single point. Wnt/beta-catenin reporter cell assay, activator. AID 743398, 2014. activation, % at 9.35 µM. hit rate 1.2% among 300,000; in the data active means activation above about 30%, passing the limit was not always enough; inconclusive means no clear call, values can overlap the other calls;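 further: 0% = neutral control wells and 100% = positive control wells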
NSD2 HMT inh = NSD2 histone methyltransferase inhibitors, primary screen, biochemical, AlphaScreen, single concentration, set 2; NSD2 peptide methylation, 120 min; inhibition, % at 12.5 µM; hit rate 0.54% among 310,000; AID 743445, 2014; in the data active means inhibition above about 50%
Target sequence (O96028 whole entry, looked up): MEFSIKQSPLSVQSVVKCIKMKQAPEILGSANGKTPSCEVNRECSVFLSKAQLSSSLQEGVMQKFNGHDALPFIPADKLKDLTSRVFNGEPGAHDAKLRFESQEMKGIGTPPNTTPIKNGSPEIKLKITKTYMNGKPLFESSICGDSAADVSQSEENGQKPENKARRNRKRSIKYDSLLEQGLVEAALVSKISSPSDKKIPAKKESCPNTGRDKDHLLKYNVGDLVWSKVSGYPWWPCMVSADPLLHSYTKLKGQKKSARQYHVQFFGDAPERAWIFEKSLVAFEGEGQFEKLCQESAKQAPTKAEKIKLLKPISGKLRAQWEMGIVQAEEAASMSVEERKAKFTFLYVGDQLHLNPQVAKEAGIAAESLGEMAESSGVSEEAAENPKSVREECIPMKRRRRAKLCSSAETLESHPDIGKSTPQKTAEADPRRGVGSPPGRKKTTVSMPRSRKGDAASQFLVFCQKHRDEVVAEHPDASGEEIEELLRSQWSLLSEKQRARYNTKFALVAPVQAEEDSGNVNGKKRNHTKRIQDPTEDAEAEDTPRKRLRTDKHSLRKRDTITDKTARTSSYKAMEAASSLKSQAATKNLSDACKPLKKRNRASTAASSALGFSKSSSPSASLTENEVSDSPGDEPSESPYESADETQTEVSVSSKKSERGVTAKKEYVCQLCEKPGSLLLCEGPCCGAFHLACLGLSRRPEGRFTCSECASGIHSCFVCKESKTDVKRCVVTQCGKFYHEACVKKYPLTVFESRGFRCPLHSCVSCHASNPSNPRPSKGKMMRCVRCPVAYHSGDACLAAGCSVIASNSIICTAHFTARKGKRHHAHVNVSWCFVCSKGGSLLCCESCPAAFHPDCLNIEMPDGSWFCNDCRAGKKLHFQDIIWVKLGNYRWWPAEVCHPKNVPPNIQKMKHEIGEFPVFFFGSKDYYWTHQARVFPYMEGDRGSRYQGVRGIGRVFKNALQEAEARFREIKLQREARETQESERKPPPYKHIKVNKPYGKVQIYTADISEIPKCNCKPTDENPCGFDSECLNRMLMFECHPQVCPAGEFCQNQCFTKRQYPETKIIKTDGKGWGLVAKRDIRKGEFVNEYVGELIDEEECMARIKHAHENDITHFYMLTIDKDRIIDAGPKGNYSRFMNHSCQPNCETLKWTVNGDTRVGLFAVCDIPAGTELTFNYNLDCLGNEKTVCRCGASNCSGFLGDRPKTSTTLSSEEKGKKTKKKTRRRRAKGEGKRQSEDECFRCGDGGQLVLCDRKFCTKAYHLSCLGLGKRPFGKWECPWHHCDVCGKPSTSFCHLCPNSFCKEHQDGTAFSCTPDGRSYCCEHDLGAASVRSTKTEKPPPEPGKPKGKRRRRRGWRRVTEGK
N-glyco inh = increase of ERlucT glycosylation luciferase signal, primary screen, N-linked glycosylation inhibitor project, D54 ERlucT cells, luminescence, set 2. D54 ERlucT glycosylation luciferase reporter, 24 h; percent of 100 nM tunicamycin response. reporter increase, % at 12.5 µM. hit rate 0.23% among 360,000;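 active means mean luciferase reporter signal, scaled so untreated is 0 and the glycosylation-blocking control 100, at or above a set limit in every replicate; inconclusive means mean reaches the limit but not every replicate does; inactive means mean below the limit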;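 further: luciferase carries N-glycosylation sites so blocking glycosylation raises the light; 0% = median of neutral control wells and 100% = median of 100 nM tunicamycin wells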
Active calls of the source: *. In the library only some 2.9% were active in any assay of this set; here they are far more common.

For Cc1ccc(NC(=O)c2ccc(OC(=O)c3cc4ccccc4o3)cc2)cc1 the results were MITF TRPM1 inh -54, MITF TRPM1 HTS 60, PfHsp90 yeast 2 -3, Wnt act 43*, NSD2 HMT inh -1 and N-glyco inh 0.
For COc1cc(F)ccc1-c1csc(C(NC(C)=O)c2cccc(F)c2)n1 (stereo unspecified) the results were Wnt act -1, NSD2 HMT inh 12 and N-glyco inh 58*.
For Cc1ccc(-c2cn(-c3ccccc3)c(SCC(=O)NC3CCS(=O)(=O)C3)n2)cc1C (stereo unspecified) the results were MITF TRPM1 inh -96, MITF TRPM1 HTS 99*, PfHsp90 yeast 2 14, Wnt act 0, NSD2 HMT inh 4 and N-glyco inh -4.
For Cc1ccc(-c2cc(C(=O)NN=C/C=C/c3ccco3)[nH]n2)cc1C the results were NSD2 HMT inh 1.
Screening Nc1sccc1C(=O)NCc1ccccc1 returned Wnt act 4.
`CN1CCN(Cc2nc3ccccc3c(=O)n2Cc2nc(-c3ccc([N+](=O)[O-])cc3)cs2)CC1` gave MITF TRPM1 inh 66*, MITF TRPM1 HTS -65, PfHsp90 yeast 2 -12, NSD2 HMT inh 3 and N-glyco inh -6.
For Cc1cc(Cl)n2c(nc3ccccc32)c1C#N the results were MITF TRPM1 inh 81*, MITF TRPM1 HTS -81, Wnt act 5, NSD2 HMT inh 10 and N-glyco inh -5.
Screening CCOC(=O)C1=CCN(S(=O)(=O)c2ccc(F)cc2)C1c1ccc(Cl)c(Cl)c1 (stereo unspecified) returned Wnt act -1.
Screening Fc1ccc(-c2ncc3ccccn23)cc1 returned MITF TRPM1 inh 0, MITF TRPM1 HTS -9, PfHsp90 yeast 2 14, Wnt act 11, NSD2 HMT inh 4 and N-glyco inh 1.
Screening COCCNC(=O)C1(C)CCCN(C(=O)c2cc(F)ccc2C)C1 (stereo unspecified) returned Wnt act 0, NSD2 HMT inh -1 and N-glyco inh 1.
For O=c1cc(-c2ccccc2)oc2cc(O)cc(O)c12 the results were MITF TRPM1 inh -102, MITF TRPM1 HTS 100*, Wnt act 6 and N-glyco inh -1.
Screening CC(C)/C=C1\CC/C(=C\c2ccc(N(C)C)cc2)C1=O returned MITF TRPM1 inh -59, MITF TRPM1 HTS 62, PfHsp90 yeast 2 9, Wnt act -2, NSD2 HMT inh -1 and N-glyco inh -11.
For O=C(C(=O)N1CCN(S(=O)(=O)c2ccc(OC(F)(F)F)cc2)CC1)c1cccc(C(F)(F)F)c1 the results were Wnt act -1 and NSD2 HMT inh 10.
Screening O=C(O)C(=Cc1cccc([N+](=O)[O-])c1)c1ccccc1 returned Wnt act -1, NSD2 HMT inh 1 and N-glyco inh 4.
O=[N+]([O-])c1cccc(COc2ccc(CN3CCOCC3)cc2)c1 was read as MITF TRPM1 inh -108, MITF TRPM1 HTS 111*, PfHsp90 yeast 2 13, Wnt act 9 and N-glyco inh -12.
Screening COc1cc(/C=C/C(=O)N2CCC=CC2=O)cc(OC)c1OC returned MITF TRPM1 inh 92*, MITF TRPM1 HTS -91, PfHsp90 yeast 2 15, Wnt act inconclusive and N-glyco inh 14.
[O-]/[N+](=C\c1ccccc1)c1ccc(Br)cc1 was read as MITF TRPM1 inh -65, MITF TRPM1 HTS 63, PfHsp90 yeast 2 5, Wnt act 32* and N-glyco inh -2.
`COCc1cc(N2CCN(C(=O)OC(C)(C)C)C[C@@H]2C)ccc1N1CCN(Cc2ccccc2)[C@@H](C)C1` gave Wnt act -8.
`CC(C)(C)c1ccc(-c2noc(CCC(=O)NC3CC3)n2)cc1` gave NSD2 HMT inh -4.
Screening O=C(NCc1ccccc1)[C@H]1CCCN1C(=O)[C@H]1CCCN1C(=O)c1cccc(Cl)c1 returned Wnt act -1.
`COC(=O)C1=C(C)N(Cc2ccccc2C(F)(F)F)C(=NCc2ccccc2)NC1c1cccc(C(F)(F)F)c1` (stereo unspecified) gave Wnt act -19.
Screening COC(=O)c1c(-c2ccc(OC)cc2)sc2cc3c(cc12)OCO3 returned MITF TRPM1 inh -83, MITF TRPM1 HTS 92*, PfHsp90 yeast 2 5, Wnt act 33* and N-glyco inh -1.
`COc1ccc(CCNC(=S)NNC(=O)c2c(Br)c(C)nn2C)cc1OC` gave MITF TRPM1 inh 9, MITF TRPM1 HTS -10, PfHsp90 yeast 2 -11, Wnt act 8, NSD2 HMT inh 1 and N-glyco inh 3.
Screening CCOC(=O)C1=C(C)Nc2ccccc2N/C1=N\S(=O)(=O)c1ccccc1 returned MITF TRPM1 inh 5, MITF TRPM1 HTS -3, Wnt act 0, NSD2 HMT inh 15 and N-glyco inh -1.
`Cc1ccc(S(=O)(=O)Nc2cccc3ncccc23)cc1` gave MITF TRPM1 inh -4, MITF TRPM1 HTS 4, PfHsp90 yeast 2 10, Wnt act -3, NSD2 HMT inh -3 and N-glyco inh -1.
For Cn1c(=O)c2cc(NC(=O)NCc3ccccc3)ccc2n1Cc1cccc(C(F)(F)F)c1 the results were Wnt act 0, NSD2 HMT inh -2 and N-glyco inh -3.
`CCOc1cc2c(C#N)c(N3CCCC3)nc(N)c2c(N)n1` gave MITF TRPM1 inh -11, MITF TRPM1 HTS 14, PfHsp90 yeast 2 4, Wnt act 4 and N-glyco inh 2.
For O=C(O)c1cccc(-c2csc(C(O)c3ccccc3)n2)c1 (stereo unspecified) the results were Wnt act 35*, NSD2 HMT inh -2 and N-glyco inh 0.
For CCc1ccc(S(=O)(=O)/N=C2/C=C(Sc3ncn[nH]3)C(=O)c3ccccc32)cc1 the results were MITF TRPM1 inh 70*, MITF TRPM1 HTS -68, PfHsp90 yeast 2 -6 and N-glyco inh -14.
